Screening data as filed in PubChem.
C-LANA FP: inhibitors of KSHV C-LANA binding to DNA, primary screen, biochemical, fluorescence polarization, FAM-LBS DNA, MBP-C-LANA, single point; inhibition, % at 9 µM; 0.078% of 340,000 active; AID 504423, 2011;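 active = highest replicate inhibition at or above 60% at 9 µM, even if other replicates fall short; inactive = all replicates below 60% inhibition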
N-glyco inh: increase of ERlucT glycosylation luciferase signal, primary screen, N-linked glycosylation inhibitor project, D54 ERlucT cells, luminescence, set 2; D54 ERlucT glycosylation luciferase reporter, 24 h; percent of 100 nM tunicamycin response; reporter increase, % at 12.5 µM; 0.23% of 360,000 active;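 active = mean luciferase reporter signal, scaled so untreated is 0 and the glycosylation-blocking control 100, at or above a set limit in every replicate; inconclusive = mean reaches the limit but not every replicate does; inactive = mean below the limit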;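 also: luciferase carries N-glycosylation sites so blocking glycosylation raises the light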
HDAC3 inh: HDAC3 deacetylase inhibitors, primary screen, biochemical, fluorescence, cell-free homogeneous. Histone deacetylase 3 (Homo sapiens), O15379. recombinant HDAC3, fluorogenic peptide/trypsin coupled. inhibition, % at 8.3 µM. 0.15% of 320,000 active. AID 2718, 2010; in the data active = inhibition above about 26%, passing the limit was not always enough; inconclusive = no clear call, values can overlap the other calls
Casp6 inh: human caspase-6 inhibitors, primary screen, biochemical, VEID-R110 fluorescence, single point, set 2. P55212. purified caspase-6, Z-VEID-R110 cleavage fluorescence. inhibition, % at 12.5 µM. 0.53% of 350,000 active;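 active = mean inhibition across replicates at least about 35%, with every replicate also reaching that limit, limit read from the data; inconclusive = only one of the two criteria met; inactive = neither criterion met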
NSD2 inh: NSD2 histone methyltransferase inhibitors, primary screen, biochemical, AlphaScreen, single concentration, set 2 | NSD2 peptide methylation, 120 min | inhibition, % at 12.5 µM | 0.54% of 310,000 active; in the data active = inhibition above about 50%
Keap1-Nrf2 PPI: Keap1-Nrf2 protein-protein interaction inhibitors, primary screen, biochemical, fluorescence polarization, single point; 0.15% of 340,000 active; Keap1 Kelch-Nrf2 peptide fluorescence polarization, 1536-well; inhibition, % at 9.4 µM; Kelch-like ECH-associated protein 1 (Homo sapiens), Q14145; in the data active = inhibition above about 12%; inconclusive = no clear call, values can overlap the other calls; inactive = below about 7.3%;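 also: human Keap1 Kelch domain with fluorescein labeled Nrf2 9mer peptide probe; higher means more block of Keap1 binding to Nrf2 peptide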
Target sequence (Q14145 whole entry, looked up, the tested form may be a part): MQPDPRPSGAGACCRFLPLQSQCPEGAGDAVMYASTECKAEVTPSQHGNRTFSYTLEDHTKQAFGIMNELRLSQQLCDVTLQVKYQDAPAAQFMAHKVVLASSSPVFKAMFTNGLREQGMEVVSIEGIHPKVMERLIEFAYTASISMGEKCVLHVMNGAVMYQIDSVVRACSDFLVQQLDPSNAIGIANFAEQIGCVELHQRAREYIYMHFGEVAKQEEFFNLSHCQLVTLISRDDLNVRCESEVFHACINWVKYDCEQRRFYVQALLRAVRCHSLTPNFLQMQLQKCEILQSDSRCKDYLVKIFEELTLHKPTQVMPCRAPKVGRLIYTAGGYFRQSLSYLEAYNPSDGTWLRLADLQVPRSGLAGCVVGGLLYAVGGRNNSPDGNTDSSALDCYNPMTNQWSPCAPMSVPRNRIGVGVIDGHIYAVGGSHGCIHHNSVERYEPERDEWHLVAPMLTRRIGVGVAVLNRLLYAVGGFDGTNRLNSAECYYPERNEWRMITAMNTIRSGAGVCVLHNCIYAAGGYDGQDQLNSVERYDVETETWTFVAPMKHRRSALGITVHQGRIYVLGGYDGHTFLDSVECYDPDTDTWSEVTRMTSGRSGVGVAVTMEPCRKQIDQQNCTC
Hits are given with their value; n = inactive; u = inconclusive; x = not tested or not shown. Sampled rows, rich in hits. Any-hit rate of the full collection: about 1.1%.

SMILES	C-LANA FP	N-glyco inh	HDAC3 inh	Casp6 inh	NSD2 inh	Keap1-Nrf2 PPI
Cc1cc(C)c(OCCN2C(=O)NC(C)(C)C2=O)c(Cl)c1	n	n	n	x	n	n
CN(C)CCNc1cccc2sc3ccc(O)cc3c(=O)c12	x	106.7	x	n	n	x
Cc1nc2cc(C(=O)NCCN3CCOCC3)ccc2n1-c1ccc(F)cc1F	n	n	x	x	x	n
Cc1ccc(N2C(=O)Cc3ccccc3C2=O)cc1	n	n	n	49.7	n	n
Cc1ccc(NCCN(C)C)c2c(=O)c3cc(O)ccc3sc12	n	62.5	x	n	n	n
O=c1cc(-c2ccccc2)[nH]c2ccc(F)cc12	n	n	n	n	x	n
O=c1oc2c(O)c(O)cc3c(=O)oc4c(O)c(O)cc1c4c23	127	n	n	x	x	n
CCCC#Cc1ccc2c(c1)O[C@H](CN(C)Cc1cccnc1)[C@@H](C)CN([C@H](C)CO)S2(=O)=O	x	x	x	n	x	x
CCOc1ccc(NC(=S)Nc2cccc3cnccc23)cc1	n	n	n	x	n	n
O=C(CCl)Nc1cccc(S(=O)(=O)NC2=NCCC2)c1	n	60.2	n	n	n	n
O=C(O)C1Oc2cc3ccccc3cc2O1	n	n	n	55.4	n	n
O=C(C[C@@H]1C[C@@H]2c3cc(NC(=O)c4cccnc4)ccc3O[C@@H]2[C@@H](CO)O1)NCCc1ccccc1	x	x	x	n	x	x
CN1C(=O)c2cc(NC(=O)c3cscn3)ccc2OC[C@@H]2O[C@H](CC(=O)N3CCCCC3)CC[C@@H]21	x	x	x	n	x	x
O=C(N/N=C/c1oc(O)c2ccccc12)c1ccccc1O	n	n	n	36.9	n	n
Cc1cc(NCCN2CCOCC2)c2ccc3ccccc3c2n1	n	38.4	n	n	n	n
N#C[C@H]1N[C@@H](CO)[C@@H]1c1ccccc1	x	x	x	n	x	x
CN(C)C(=O)C[C@@H]1CC[C@H](NC(=O)C2CCC2)[C@H](CO)O1	x	x	x	n	x	x
Nc1ccc2cn[nH]c2c1	n	n	n	44	x	n
COc1ccc(C2SCCN2S(=O)(=O)c2ccc(NC(C)=O)cc2)cc1 (stereo unspecified)	n	n	n	x	n	n
CCOC(=O)c1c(CSC(=N)N)n(-c2ccc(Br)cc2)c2cc(Br)c(OC(C)=O)cc12	n	n	x	x	n	n
O=C(O)c1ccccc1NCc1ccco1	n	n	n	n	n	n
C[C@@H]1CN([C@@H](C)CO)C(=O)c2cc(NC(=O)Nc3cccc4ccccc34)ccc2O[C@@H]1CN(C)C(=O)Nc1ccc(F)cc1	x	x	x	n	x	x
O=C1Nc2cccnc2N(C(=O)CCl)c2ccccc21	n	n	n	47	n	n
Cc1ccc(C)c(/C=C(\C(=O)O)c2ccc(S(=O)(=O)N3CCCCC3)s2)c1	n	n	n	37	n	n
C[C@@H]1CN([C@H](C)CO)C(=O)c2cc(-c3ccc(C#N)cc3)cnc2O[C@H]1CN(C)Cc1ccncc1	x	x	x	n	x	x
SMILES	C-LANA FP	N-glyco inh	HDAC3 inh	Casp6 inh	NSD2 inh	Keap1-Nrf2 PPI
COc1cccc(Oc2ccc(C(F)(F)F)cc2NC(=O)CN2C(=O)NC3(CCCC3)C2=O)c1	n	86.4	n	n	n	n
COc1ccc(-c2nc3c(C(=O)NCCN(C)C)cccc3c3ccccc23)cc1	n	36.6	x	n	n	n
CC(=O)N1[C@@H]2c3ccc(-c4cccc(F)c4)c(=O)n3C[C@H]1[C@H](CO)[C@H]2C(=O)NCC1CC1	x	x	x	n	x	x
COc1ccc(/C=N/NC(=O)c2ccccc2O)cc1CN1CCOCC1	n	n	n	41.9	n	n
CC(=O)c1cccc(Nc2nc(-c3ccccc3)nc3ccccc23)c1	n	n	n	n	n	n
COc1ccc(NC(=O)N(C)C[C@@H]2Oc3ccc(N(C)C)cc3C(=O)N([C@@H](C)CO)C[C@@H]2C)cc1	x	x	x	n	x	x
Cc1cc(C(=O)OCC(=O)NC2CCCC(C)C2C)c(C)o1 (stereo unspecified)	n	n	n	n	n	n
CCC(=O)Nc1ccc2c(c1)C(=O)N(C)[C@H]1CC[C@@H](CC(=O)NCC3CC3)O[C@H]1CO2	x	x	x	n	x	x
CN(C)CC(=O)N[C@@H]1CC[C@H](CCNC(=O)C2CCCCC2)O[C@H]1CO	x	x	x	n	x	x
COc1ccc(O)c(C(=O)c2cnn(C(=O)c3cc(C)oc3C)c2)c1	n	n	n	x	n	n
C[C@@H]1CCCCO[C@H](CN(C)S(C)(=O)=O)[C@@H](C)CN([C@@H](C)CO)C(=O)c2cc(NC(=O)Nc3cccc4ccccc34)ccc2O1	x	x	x	n	x	x
CCOc1ccc(/C=N/NC(=O)Cc2csc(Nc3cccc(C(F)(F)F)c3)n2)c(OCC)c1	n	n	36	n	n	n
Cc1cc(C)c2c(N)c3ccccc3nc2n1	n	123.0	n	x	x	n
CC1=NN(c2ccccc2)C(=O)/C1=C/C=C/c1ccccc1	n	n	n	x	n	n
CC(C)C#Cc1cnc2c(c1)C(=O)N([C@@H](C)CO)C[C@@H](C)[C@H](CN(C)Cc1ccccc1)O2	x	x	x	n	x	x
COc1ccc(C(=O)/C=C/c2ccc(OC)c(O)c2)c(F)c1	n	54.7	n	x	n	n
CCOC(=O)Cc1nnc(NC(=O)C(CC)Sc2nc(C)cc(=O)[nH]2)s1 (stereo unspecified)	n	n	n	43.2	x	n
COc1cccc(OCC(O)CN2CCN(CCN3C(=O)c4cccc5cccc(c45)C3=O)CC2)c1 (stereo unspecified)	n	34	n	n	n	n
O=C(N/N=C/c1ccoc1)c1ccccc1O	n	n	x	49.8	n	n
O=C(N/N=C/c1ccoc1)c1cc(O)cc(O)c1	n	n	x	74.1	n	n
COc1cc(Nc2cccc(-c3ccccc3)n2)cc(OC)c1OC	x	n	x	n	n	x
CCOc1cc(-c2c(C#N)c(N)nc3c2CCc2ccccc2-3)ccc1O	n	46	n	x	n	n
COC(=O)c1cn(C(=O)/C=C/c2ccc(OC)c(OC)c2)c2ccccc12	n	36.4	n	x	x	n
COc1ccc(OC)c(S(=O)(=O)ON2C(=O)c3ccccc3C2=O)c1	n	n	37	n	n	n
CCC1(C)Cc2c(C#N)c(N)sc(=S)c2CO1 (stereo unspecified)	n	n	n	n	n	n
